T cruzi growth-1: T. cruzi proliferation inhibition; inhibition, % at 8.34 µM; T. cruzi beta-gal in NIH3T3, GalScreen luminescence, 90 h; actives 5.9% (n = 77,000);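 active = mean inhibition above about 93%, with at least 55% of replicates each passing it, limit read from the data, passing the limit was not always enough; inconclusive = only one of those two conditions holds; inactive = neither condition holds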
Pf Dd2 growth: inhibitors of Plasmodium falciparum Dd2 growth | P. falciparum Dd2 growth, SYBR Green, 72 h; hits give low values | activity change, % at 10 µM | actives 2.3% (n = 94,000) | AID 1159554; in the data active = activity change below about -80%; inconclusive = no clear call, values can overlap the other calls
C diff HTS: inhibitors of Clostridium difficile growth | AID 1259249 | actives 0.25% (n = 86,000) | growth activity, negative = inhibition, % at 16 µg/mL (by protocol) | Clostridium difficile clinical isolate growth, OD600, 24 h; hits give low values;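 active = mean growth activity at or below -80% and every replicate also at or below -80%; inconclusive = mean at or below -80% but some replicate above -80%; inactive = mean growth activity above -80%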
T cruzi growth-2: Trypanosoma cruzi proliferation inhibition; shares compounds with T cruzi growth-1; T. cruzi beta-gal in NIH3T3, GalScreen luminescence, 90 h; inhibition, % at 8.35 µM; actives 72% (n = 5,600); AID 651739;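 active = mean replicate inhibition above about 95% and at least 55% of replicates individually reaching it, limit read from the data; inconclusive = only one of the two criteria is met; inactive = neither criterion is met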
T cruzi growth-3: inhibitors of T. cruzi proliferation; actives 21% (n = 5,600); inhibition, % at 2.09 µM; AID 651740; shares compounds with T cruzi growth-1; T. cruzi beta-gal in NIH3T3, GalScreen luminescence, 90 h;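 active = mean inhibition above about 95%, with at least 55% of replicates also reaching it, limit read from the data; inconclusive = meets just one of the two conditions; inactive = meets neither condition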
NIH3T3 tox: NIH/3T3 (mouse) viability loss; AID 651742; cytotoxicity (signal decrease), % at 8.35 µM; shares compounds with T cruzi growth-1; NIH/3T3 viability, CellTiter-Glo ATP luminescence, 90 h; actives 14% (n = 5,600);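 active = mean signal decrease across replicates above about 35% based on untreated-well scatter, with enough replicates individually passing, limit read from the data; inconclusive = no rule stated though some were filed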
3T3 cytotox 2: kills mouse NIH/3T3 fibroblasts; inhibition, % at 24.9 µM; shares compounds with T cruzi growth-1; actives 56% (n = 5,600); NIH/3T3 viability, CellTiter-Glo ATP luminescence, 90 h;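 active = mean loss of cell viability signal at or above a set limit, and enough replicates individually reaching it; inconclusive = meets only the mean limit or only the replicate share; inactive = meets neither condition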
Hits are given with their value; n = inactive; u = inconclusive; x = not tested or not shown; ! = not active in a repeat. An excerpt weighted towards active compounds, which were near 6.7% of everything screened.

SMILES | T cruzi growth-1 | Pf Dd2 growth | C diff HTS | T cruzi growth-2 | T cruzi growth-3 | NIH3T3 tox | 3T3 cytotox 2
COc1ccc(NC(=O)N(C)C[C@@H]2Oc3ccc(NS(=O)(=O)c4cn(C)cn4)cc3CC(=O)N([C@@H](C)CO)C[C@@H]2C)cc1 | n | n | n | x | x | x | x
N#C[C@@H]1[C@H](c2ccc(C#Cc3ccccc3F)cc2)[C@@H](CO)N1C(=O)C1CCC1 | u | n | n | n | n | n | 102
CCCNC(=O)C[C@@H]1CC[C@@H]2[C@H](COc3ccc(NC(=O)COC)cc3C(=O)N2C)O1 | n | n | n | x | x | x | x
Cc1ccc(S(=O)(=O)N(C)C[C@H]2Oc3ccc(NS(=O)(=O)c4cn(C)cn4)cc3C(=O)N([C@@H](C)CO)C[C@H]2C)cc1 | n | n | x | x | x | x | x
Cc1cccc(-c2ccc([C@H]3[C@@H](CO)N4CCCCN(C(=O)c5ccc6c(c5)OCO6)C[C@@H]34)cc2)c1 | u | n | n | 111 | 99 | u | 90
O=C(C[C@@H]1CC[C@@H]2[C@H](COC[C@@H](O)CN2C(=O)Nc2ccc(F)cc2)O1)NC1Cc2ccccc2C1 | n | n | x | x | x | x | x
COCC(=O)Nc1ccc2c(c1)[C@H]1C[C@@H](CC(=O)N3CCc4ccccc4C3)O[C@H](CO)[C@H]1O2 | n | n | n | x | x | x | x
CC(C)NC(=O)Nc1cccc2c1O[C@@H](CN(C)Cc1ccc3c(c1)OCO3)[C@H](C)CN([C@H](C)CO)C2=O | x | n | n | x | x | x | x
COc1cccc(C#Cc2ccc3c(c2)O[C@H](CN(C)S(=O)(=O)c2ccccc2F)[C@H](C)CN([C@H](C)CO)S3(=O)=O)c1 | 130 | n | n | 107 | 107 | n | 38!
O=C(c1ccccn1)N1CC[C@H]2[C@H](CO)Nc3ccc(-c4ccc(F)cc4)cc3[C@H]21 | u | n | n | 108 | 98 | n | 29
C[C@@H]1CN([C@H](C)CO)C(=O)c2cccc(NC(=O)CCCCCC(=O)Nc3ccccc3N)c2O[C@H]1CN(C)S(=O)(=O)c1ccc(Cl)cc1 | n | n | n | x | x | x | x
O=C(c1ccc(F)cc1)N1CCCCN2[C@H](C1)[C@@H](c1ccc(-c3ccc(F)cc3)cc1)[C@@H]2CO | 97.7 | n | n | 103.0 | n | 42.5 | 103.2
CC(C)CC#Cc1ccc2c(c1)O[C@H](CN(C)Cc1ccccc1)[C@H](C)CN([C@@H](C)CO)S2(=O)=O | 122 | n | n | n | 111 | n | 107
CC(C)c1ccc(NC(=O)C[C@H]2CC[C@H]3[C@@H](COc4ccc(NC(=O)Nc5ccc(F)c(F)c5)cc4C(=O)N3C)O2)cc1 | 100 | n | n | 103 | n | n | u
C[C@H]1CN([C@@H](C)CO)C(=O)c2cc(C#CCN(C)C)cnc2O[C@@H]1CN(C)Cc1ccccc1F | n | n | n | x | x | x | x
C/C=C/c1ccc2c(c1)[C@@H]1[C@@H](CCN1C(=O)C1CCCC1)[C@H](CO)N2 | x | n | n | x | x | x | x
COc1cccc(S(=O)(=O)Nc2ccc3c(c2)OC[C@H](C)N(Cc2ccccc2F)C[C@H](C)[C@@H](OC)CN(C)C3=O)c1 | x | n | n | x | x | x | x
C/C=C/c1ccc2c(c1)O[C@H](CN(C)Cc1cncnc1)[C@@H](C)CN([C@@H](C)CO)S2(=O)=O | x | n | n | x | x | x | x
COc1ccc(C#Cc2ccc([C@H]3[C@H](CO)N4CCCCN(C(=O)c5ccncc5)C[C@@H]34)cc2)cc1 | 116 | n | n | 114 | n | n | 97
COc1ccc(NC(=O)N2CCCCN3[C@H](C2)[C@@H](c2ccc(-c4ccccc4F)cc2)[C@@H]3CO)cc1 | n | n | n | x | x | x | x
C[C@@H](NC(=O)C[C@@H]1C[C@@H]2c3cc(NC(=O)CN(C)C)ccc3O[C@@H]2[C@H](CO)O1)c1ccccc1 | n | n | n | x | x | x | x
C[C@H](CO)N1C[C@H](C)[C@@H](CN(C)S(=O)(=O)c2cn(C)cn2)OCCCC[C@H](C)Oc2ccc(NS(=O)(=O)c3ccc(F)cc3)cc2C1=O | n | n | n | x | x | x | x
N#C[C@@H]1[C@H](c2ccc(C3=CCCCC3)cc2)[C@H](CO)N1C(=O)c1cccc(F)c1 | u | n | n | 107 | n | n | 24
COc1ccccc1-c1ccc([C@@H]2[C@@H](C#N)N(C(=O)c3cccc(F)c3)[C@@H]2CO)cc1 | n | n | n | x | x | x | x
C[C@H]1CN([C@@H](C)CO)C(=O)CCCn2nncc2CO[C@@H]1CN(C)Cc1ccc(C(=O)Nc2ccccc2N)cc1 | 103 | n | n | 111 | n | n | n
SMILES | T cruzi growth-1 | Pf Dd2 growth | C diff HTS | T cruzi growth-2 | T cruzi growth-3 | NIH3T3 tox | 3T3 cytotox 2
Cc1ccc(S(=O)(=O)N(C)C[C@H]2OCCCC[C@H](C)Oc3ccc(NS(=O)(=O)c4ccc(Cl)cc4)cc3C(=O)N([C@H](C)CO)C[C@H]2C)cc1 | 108.4 | n | n | 96.9 | 109.0 | n | u
C[C@@H]1CN([C@@H](C)CO)C(=O)Cc2cc(NS(=O)(=O)c3cccs3)ccc2O[C@H]1CN(C)Cc1ccncc1 | n | n | n | x | x | x | x
O=C(C[C@H]1C[C@H]2c3cc(NC(=O)c4ccc5c(c4)OCO5)ccc3O[C@H]2[C@@H](CO)O1)NCc1ccc(Cl)cc1 | n | n | n | x | x | x | x
N#C[C@@H]1[C@H](c2ccc(-c3cccnc3)cc2)[C@H](CO)N1C(=O)Nc1ccc(F)cc1 | n | n | n | x | x | x | x
CCCC#Cc1ccc2c(c1)O[C@@H](CN(C)S(=O)(=O)c1cccc(F)c1)[C@@H](C)CN([C@H](C)CO)S2(=O)=O | 124 | n | n | 104 | n | n | n
O=C(C[C@H]1CC[C@@H](NC(=O)C2CCOCC2)[C@@H](CO)O1)Nc1ccccc1 | x | n | n | x | x | x | x
CC(C)CC#Cc1ccc2c(c1)O[C@H](CN(C)S(=O)(=O)c1ccc(F)cc1)[C@H](C)CN([C@@H](C)CO)S2(=O)=O | x | n | n | x | x | x | x
CO[C@@H]1CN(C)C(=O)c2ccc(NC(=O)C3CCCCC3)cc2OC[C@H](C)NC[C@@H]1C | n | x | x | x | x | x | x
CCCNC(=O)C[C@@H]1CC[C@H]2[C@@H](COC[C@H](O)CN2C(=O)CC)O1 | x | n | n | x | x | x | x
Cc1noc(C)c1NC(=O)Nc1ccc2c(c1)C(=O)N([C@@H](C)CO)C[C@@H](C)[C@H](CN(C)Cc1ccc(C(=O)O)cc1)OCCCC[C@H](C)O2 | n | n | n | x | x | x | x
C[C@@H]1CCCCO[C@H](CN(C)C(=O)Nc2ccc3c(c2)OCO3)[C@@H](C)CN([C@@H](C)CO)C(=O)c2cc(NC(=O)Cc3ccccc3)ccc2O1 | n | n | n | x | x | x | x
COc1ccc(NC(=O)N[C@@H]2CC[C@@H](CCNS(=O)(=O)c3ccccc3F)O[C@H]2CO)cc1 | n | n | x | x | x | x | x
Cc1cccc(-c2ccc([C@@H]3[C@@H](CO)N4CCCCN(C(=O)c5ccc6c(c5)OCO6)C[C@@H]34)cc2)c1 | n | n | n | x | x | x | x
